MBD2 inh: inhibitors of MBD2 binding to methylated DNA, primary screen, biochemical, TR-FRET, DNA-binding domain, human; Methyl-CpG-binding domain protein 2 (Homo sapiens), Q9UBB5; AID 686964, 2013; hit rate 0.31% among 370,000; inhibition, % at 4.4 µM; MBD2 binding to methylated oligonucleotide; in the data active = inhibition above about 13%
Target sequence (Q9UBB5 whole entry, looked up, the tested form may be a part): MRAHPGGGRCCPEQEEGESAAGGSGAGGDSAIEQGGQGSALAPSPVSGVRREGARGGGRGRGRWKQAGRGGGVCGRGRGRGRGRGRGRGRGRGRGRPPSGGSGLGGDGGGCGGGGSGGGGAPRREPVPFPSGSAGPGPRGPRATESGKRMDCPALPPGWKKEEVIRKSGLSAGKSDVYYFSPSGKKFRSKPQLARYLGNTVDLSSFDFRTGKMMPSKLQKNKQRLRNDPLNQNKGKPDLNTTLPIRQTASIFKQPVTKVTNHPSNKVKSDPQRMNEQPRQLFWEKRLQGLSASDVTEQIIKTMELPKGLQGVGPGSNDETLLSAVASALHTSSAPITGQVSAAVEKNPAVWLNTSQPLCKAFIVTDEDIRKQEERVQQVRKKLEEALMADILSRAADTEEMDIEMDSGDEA
UHRF1 binding: UHRF1 methylated DNA binding inhibitors, primary screen, counter-screen for MBD2 inhibitor project, biochemical, TR-FRET, human UHRF1, single concentration; inhibition, % at 4.4 µM; hit rate 0.75% among 370,000; E3 ubiquitin-protein ligase UHRF1 (Homo sapiens), Q96T88; UHRF1 binding to methylated oligo; AID 687016, 2013; in the data active = inhibition above about 21%;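 note: UHRF1 SRA domain binding a hemimethylated CpG hairpin DNA probe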
Neddyl block: inhibitors of cullin neddylation, primary screen, biochemical, TR-FRET, uHTS, NAE and Ubc12; NEDD8-conjugating enzyme Ubc12 (Homo sapiens) + NEDD8-activating enzyme E1 regulatory …; calls only at 25 µM; hit rate 0.58% among 360,000; AID 651699, 2012; in the data active = inhibition above about 36%
Rin1-Abl PPI inh: inhibitors of Rin1-Abl protein binding, primary screen, biochemical, TR-FRET | hit rate 0.4% among 360,000 | Tyrosine-protein kinase ABL1 (Homo sapiens) + Ras and Rab interactor 1 (Homo sapiens), … | inhibition, % at 7.35 µM | AID 588664, 2011; in the data active = inhibition above about 5%, passing the limit was not always enough
KLK7 zymogen act: proKLK7 zymogen activators, primary screen, biochemical, fluorescence intensity | Kallikrein-7 (Homo sapiens), P49862 | purified proKLK7, EDANS-DABCYL substrate fluorescence; 100% is mature enzyme control, 0% vehicle | activation, % at 7 µM | hit rate 0.9% among 370,000;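 active = activation above the mean of all tested compounds plus 3 SD, computed per campaign excluding outliers beyond control limits, cut at about 13% in these data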
Target sequence (P49862 whole entry, looked up): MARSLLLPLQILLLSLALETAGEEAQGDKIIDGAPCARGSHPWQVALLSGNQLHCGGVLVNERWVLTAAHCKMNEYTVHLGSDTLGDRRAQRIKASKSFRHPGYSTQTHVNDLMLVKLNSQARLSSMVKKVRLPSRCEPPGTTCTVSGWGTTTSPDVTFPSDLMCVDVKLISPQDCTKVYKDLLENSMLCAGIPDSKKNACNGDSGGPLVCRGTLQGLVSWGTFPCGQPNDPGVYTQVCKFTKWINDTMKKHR
LEDGF integ inh: blockers of LEDGF/p75-dependent integrase strand transfer – biochemical, TR-FRET, high throughput, primary screen; hit rate 0.64% among 370,000; TR-FRET IN-LEDGF/p75 DNA integration, Eu/Cy5; inhibition, % at 3.7 µM; HIV-1 integrase (with human LEDGF/p75);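 active = inhibition above the screen-wide mean plus 3 SD, cut at about 13% in these data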;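 note: signal is the Cy5 over europium emission ratio at 671 and 618 nm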
KLK7 act conf: proKLK7 zymogen activators, confirmation, biochemical, fluorescence intensity, triplicate; shares compounds with KLK7 zymogen act; purified proKLK7, EDANS-DABCYL substrate fluorescence; scaled: vehicle 0, mature enzyme 100; activation, % at 7 µM; hit rate 68% among 3,200;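 active = activation, as change over the incubation, above the mean of all tested compounds plus 3 SD, cut at about 13% in these data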
EDANS-DABCYL int: EDANS-DABCYL substrate optical interference, artefact control for kallikrein-7 zymogen activator project, biochemical, fluorescence intensity, high throughput. shares compounds with KLK7 zymogen act. no enzyme, 4 h; solvent 0%, active enzyme control 100%. activation, % at 7 µM. hit rate 80% among 3,200;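 active = activation above the all-compound mean plus 3 SD, ignoring values outside control-based bounds, cut at about 4.8% in these data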;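 note: value is the 4 h activation minus the activation read at time zero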
IN multimer act: HIV-1 IN multimer formation enhancers, counter-screen for LEDGF/p75 integration inhibitor project, biochemical, TR-FRET; hit rate 17% among 2,000; shares compounds with LEDGF integ inh; activation, % at 7.7 µM; TR-FRET HIV-1 integrase multimerization; AID 1053131, 2014; in the data active = activation above about 8.9%
TRFRET interf: TR-FRET optical interference artefacts, confirmation, artefact control for LEDGF/p75-dependent integration inhibitor project, biochemical, HIV-1 IN multimerization; shares compounds with LEDGF integ inh; TR-FRET optical interference counterscreen; inhibition, % at 7.7 µM; 2,000 tested, under 10 active; AID 1053135, 2014;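 active = inhibition above the mean over all tested compounds plus 3 SD, which no compound reached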
IN-LEDGF confirm: inhibitors of HIV-1 IN-LEDGF/p75 DNA integration, confirmation, biochemical, TR-FRET. hit rate 36% among 2,000. AID 1053136, 2014. TR-FRET LEDGF/p75-dependent HIV-1 integration. inhibition, % at 3.7 µM. shares compounds with LEDGF integ inh; in the data active = inhibition above about 14%
Hits are given with their value; 0 = inactive; - = not tested or not shown; + = active, no number. The list is not random: actives were taken first. Their share in the collection is about 3.1%.

SMILES	MBD2 inh	UHRF1 binding	Neddyl block	Rin1-Abl PPI inh	KLK7 zymogen act	LEDGF integ inh	KLK7 act conf	EDANS-DABCYL int	others
COCC(=O)N(C)c1nnc(-c2ccccn2)s1	0	0	0	0	63	0	82	77
Nc1ccn([C@@H]2O[C@H](C(=O)Nc3cc(C(F)(F)F)cc(C(F)(F)F)c3)[C@@H](O)[C@H]2O)c(=O)n1	0	0	0	0	0	0	-	-
Cc1ccc(C(CNC(=O)c2ccco2)N2CCN(C)CC2)cc1 (configuration not stated)	0	0	0	0	0	0	-	-
COc1ccccc1CCC(=O)Nc1ccc2c(c1)c(=O)n(C)n2C	0	0	-	0	27	0	16	17
CC(C)NC(=O)COc1ccc2c(c1)C(=O)CC(C)(C)O2	0	0	-	0	37	0	81	85
CCCCCC(=O)NC(=S)NC1C2CC3CC(C2)CC1C3 (configuration not stated)	0	0	0	0	0	0	-	-
O=[N+]([O-])c1ccccc1/C=N/OCc1ccccc1	0	0	0	0	0	0	-	-
CCCc1cc2c(O)ccc(O)c2c(=O)o1	0	0	-	-	36	0	256	268
Cc1ccc2cc(CN(Cc3ccc4c(c3)OCO4)Cc3nnnn3Cc3ccco3)c(=O)[nH]c2c1	0	0	0	0	0	0	-	-
Nc1cccc(-c2nc3ccc(N)cc3s2)c1	0	0	0	0	82	0	57	75
COc1cc2ccc(=O)oc2c(O)c1OCC=C(C)C	0	0	0	0	148	0	152	151
CCOc1ccccc1Oc1coc2cc(OC)ccc2c1=O	0	0	0	0	0	0	-	-
Cc1cccc(-n2c(=O)c(C#N)cc3c(=O)n4ccccc4nc32)c1	0	0	-	0	16	0	51	72
O=C(NCCc1c[nH]c2ccccc12)c1ccc(Sc2ccccc2Cl)c([N+](=O)[O-])c1	0	0	-	-	0	0	-	-
O=C1CCC(C(=O)N(c2ccccc2)C2(C(=O)NC3CCCCC3)CCCCC2)N1 (configuration not stated)	0	0	0	0	0	0	-	-
C=CCn1c(SCC(=O)c2ccc(O)c(O)c2)nnc1-c1cccc(C)c1	0	0	0	0	0	0	-	-
Nc1ccc(-c2nc3ccc(C(=O)O)cc3s2)cc1	0	0	0	0	79	0	75	76
Cc1cc2[nH]c(=O)c(=O)[nH]c2cc1S(=O)(=O)NC1CCC(C)CC1 (configuration not stated)	0	0	-	0	15	0	0	4.1
COc1ccc(OC)c(/C=N/n2c(COc3ccccc3)n[nH]c2=S)c1	0	0	0	0	20	0	43	37
CCCC1CCC2(CCC(=O)N2CCC#N)CC1 (configuration not stated)	0	0	-	-	0	0	-	-
O=C1C(=Cc2cccc(O)c2O)SC(=S)N1CCCN1CCOCC1	0	0	0	0	0	24	-	-	IN multimer act=18;TRFRET interf=0;IN-LEDGF confirm=0
CN1C(=O)c2cccc3c(S(=O)(=O)N(C)C)ccc1c23	0	0	-	0	49	0	66	73
Cc1ccc(/C=C2\SC(=S)N(NS(=O)(=O)c3ccc(C)cc3)C2=O)cc1	0	0	0	0	0	0	-	-
Cc1ccc(NC(=O)CN(C)C(=O)C(C)OC(=O)c2ccccc2NCCO)cc1 (configuration not stated)	0	0	-	0	21.0	0	0	0
Cc1cccc(C2=NN(c3ccc(Br)cc3)[C@@H](C(=O)N3CCOC3=O)[C@@H]2C)c1	0	0	-	0	0	0	-	-
SMILES	MBD2 inh	UHRF1 binding	Neddyl block	Rin1-Abl PPI inh	KLK7 zymogen act	LEDGF integ inh	KLK7 act conf	EDANS-DABCYL int	others
CC(C)Oc1cccc(C(=O)Nc2nnc([C@@H]3C[C@H](O)[C@@H](CO)O3)s2)c1	0	0	0	0	0	0	-	-
CC1(C)CC(=O)C2=C(C1)OC(N)=C(C#N)C2c1ccccc1[N+](=O)[O-] (configuration not stated)	0	0	-	0	17	0	0	13
CCOc1ccccc1C(=O)N/N=C/c1coc2ccc(C)cc2c1=O	0	0	0	0	24	0	58	54
COc1ccccc1C(=O)Nc1ccnn1C1CCN(CCCc2ccccc2)CC1	0	0	0	0	0	0	-	-
Cc1cc2nc(-c3ccc[nH]c3=O)[nH]c2cc1C	0	0	0	0	68	0	64	71
c1cc(-c2cnc3cccnn23)c2cccnc2c1	0	0	-	0	18	0	18	22
CC(C)CC(=O)Nc1ccc(-c2cn3cccnc3n2)cc1	0	0	-	0	70.4	0	66.4	68.3
COc1ccc2c(c1)C(c1ccc(C)o1)=NNC(c1ccccc1)=N2	0	0	0	0	0	0	-	-
CC1CCCCN1Cc1c(O)ccc2c(=O)c(-c3ccc(Br)cc3)coc12 (configuration not stated)	0	0	-	0	0	0	-	-
COCCNc1cc(C)c(C#N)c2nc3ccccc3n12	0	0	-	0	37	0	34	46
COCOCCn1cc(CN2CCS(=O)(=O)N(Cc3ccc(-c4ccc(Cl)c(Cl)c4)cc3)C(C(C)C)C2=O)nn1 (configuration not stated)	0	0	0	0	0	0	-	-
CCOc1ccc2c(c1)sc1nc(C(=O)OC)cc(=O)n12	0	0	-	0	17	0	15	16
CN1CCN(C(=S)C(=O)NCc2ccccc2)CC1	0	0	0	0	0	0	-	-
COc1ccc(/C=C(\C#N)C(=O)NCC(c2ccc(F)cc2)N2CCOCC2)cc1 (configuration not stated)	0	0	0	0	0	0	-	-

Bioassay records deposited in PubChem by several laboratories.
